A selection: hits, their analogues and other compounds. The true share with any hit is near 22%.
Shiga inhibitor: Shiga toxin inhibition; AID 2315; Vero cells, Shiga toxin protein synthesis inhibition reporter; actives 9.2% (n = 290,000); inhibition, % at 38.7 µM; in the data active = inhibition mostly above about 28%, no sharp cut-off; inactive = mostly below about 43%; note: 0% is about no effect
Pf growth 96h: P. falciparum growth inhibition at 96 hour, primary screen for plastid delayed-death inhibitors. P. falciparum luciferase reporter growth, 96 h. Potency, µM (series often up to 28.7 µM), inactives show at the top dose activity change, negative = inhibition, hits mostly inhibitors. actives 6.9% (n = 320,000). AID 504834; note: potency is the fitted concentration of half-maximal effect; % is set by controls: 0 for no effect and ±100 for the full control effect
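Parasite growth measured via integrated firefly luciferase reporter in P. falciparum. Infected erythrocytes at 2% hematocrit, 0.05% parasitemia final were treated 96 hours at 37 C under 5% CO2, and luminescence was read.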
LmPK inhibitor: inhibitors of Leishmania mexicana pyruvate kinase. purified LmPK, Kinase-Glo ATP luminescence, 1 h. Potency, µM (titrated, usually from 57.5 µM), inactives show at the top dose activity change, negative = inhibition, hits mostly inhibitors. actives 0.37% (n = 290,000). AID 1721; note: potency is the fitted concentration of half-maximal effect; % is set by controls: 0 for no effect and ±100 for the full control effect
Target sequence (Q27686 whole entry, looked up): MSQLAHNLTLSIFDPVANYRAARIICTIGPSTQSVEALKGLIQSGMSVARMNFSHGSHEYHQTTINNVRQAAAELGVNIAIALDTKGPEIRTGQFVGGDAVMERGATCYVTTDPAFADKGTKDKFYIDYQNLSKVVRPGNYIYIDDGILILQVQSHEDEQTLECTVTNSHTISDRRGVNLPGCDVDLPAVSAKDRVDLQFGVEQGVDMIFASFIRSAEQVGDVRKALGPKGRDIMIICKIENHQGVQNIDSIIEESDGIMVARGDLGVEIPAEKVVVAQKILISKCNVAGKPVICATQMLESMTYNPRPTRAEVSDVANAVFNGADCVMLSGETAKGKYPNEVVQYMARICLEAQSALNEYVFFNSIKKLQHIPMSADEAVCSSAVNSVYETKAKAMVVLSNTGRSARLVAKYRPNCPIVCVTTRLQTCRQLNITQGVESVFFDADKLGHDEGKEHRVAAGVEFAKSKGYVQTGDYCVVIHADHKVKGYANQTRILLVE
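Kinase-Glo luminescence read after 1 h RT reaction of 0.1 nM LmPK with 0.5 mM PEP and 0.1 mM ADP. Activity scaled between uninhibited and enzyme-free controls.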
Pf growth 48h: P. falciparum growth inhibition at 48 hours (one generation); P. falciparum luciferase growth in erythrocytes, 48 h; Potency, µM (titrated, usually from 28.7 µM), for inactives: top-dose activity change, negative = inhibition, hits mostly inhibitors; actives 5.9% (n = 310,000); note: potency is the fitted concentration of half-maximal effect; % is set by controls: 0 for no effect and ±100 for the full control effect
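Read-out is firefly luciferase luminescence from an integrated reporter in P. falciparum, so falling signal marks reduced parasite growth. Infected erythrocytes were at 2% hematocrit and 0.1% parasitemia (final) in Albumax-supplemented RPMI 1640.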
CHX counter: counter-screen for Shiga toxin inhibitors: cycloheximide protein synthesis inhibition; actives 12% (n = 300,000); max response, %; cell reporter, cycloheximide protein synthesis inhibition counterscreen; in the data active = max response mostly above about 13%, no sharp cut-off; inactive = mostly below about 14%; note: read at 38.3 µM for the half of the compounds with a filed dose; 0% is about no effect
* hit, by the source's call; u = inconclusive; x = no result shown; + = active, no number; [ ] = another dose, or the depositor's remark. Unless noted, calls come from the whole dose curve; as a rule, active = well fitted inhibition curve with a large enough effect; inconclusive = small, poorly fitted or top-dose-only effect, or another doubt; inactive = no such curve, though single readings can be large or run the other way.

SMILES	Shiga inhibitor	Pf growth 96h	LmPK inhibitor	Pf growth 48h	CHX counter
Oc1ccc(N2CCN(CC(O)c3ccccc3)CC2)cc1 (stereo not given)	-12	u	-21%	u	-3
COc1cc(NC(=O)CSc2nnc3n2C(C)(C)Cc2ccccc2-3)cc(OC)c1	-4	4.1µM*	-1%	u	-1
c1ccc(N2CCN(c3nc4cc5c(cc4s3)OCO5)CC2)cc1	33*	14%	2%	239%	53*
CC(C)NC(=O)c1ccc2c3n(nc2c1)-c1ccc(Cl)cc1CO3	60*	215%	-4%	154%	21*
CC(C)CCNC(=O)C(=O)Nc1ccc2c(c1)N(S(=O)(=O)c1cccs1)CCC2	x	u	x	5.9µM*	x
O=S(=O)(c1ccc2oc3ccc(S(=O)(=O)N4CCCCC4)cc3c2c1)N1CCCCC1	-13	u	4%	u	-3
COc1cc(/C=C(\C#N)C(=O)NC2CCCCC2)ccc1OCc1ccc(C(=O)O)cc1	34	-9%	2%	6.6µM*	11
CSCC[C@H](NC(=O)OC(C)(C)C)c1nnc(SCc2ccc(F)cc2)o1	19	u	4%	u	-4
O=C(CSc1nc2ccccc2c(=O)n1-c1ccccc1Cl)NC1CCS(=O)(=O)C1 (stereo not given)	x	10µM*	x	u	x
CS(=O)(=O)NN1C(=O)c2ccccc2NC1c1cc2ccccc2nc1Cl (stereo not given)	-8	13%	4%	12%	16*
CCOC(=O)C1=C(C)Nc2nc(SCC)nn2C1c1ccc(OC)cc1 (stereo not given)	-14	13µM*	-2%	-27%	-5
C#CCN(C(=O)c1ccc(OC2CCN(Cc3ccccn3)CC2)cc1)C1CCCCC1	-6	19%	0%	u	-2
CS(=O)(=O)N(CC(=O)Nc1ccc2c(c1)OCO2)c1ccccc1	14	5%	-3%	6%	8
Clc1ccccc1Nc1nc(-c2cccnc2)cs1	50*	36%	-26%	19%	41*
O=C(NCC(c1ccco1)N1CCN(c2ccccc2F)CC1)C(=O)NC1CCCCC1 (stereo not given)	x	u	x	-10%	x
CCc1cc(=O)oc2c3c(cc(OCC(=O)NC4CC4)c12)OC(C)(C)CC3	-5	4.1µM*	-1%	u	1
CN1CCN(S(=O)(=O)c2ccc(NC(=O)c3ccccc3Cl)cc2)CC1	-4	0%	4%	4%	-2
COc1cc(C)c(S(=O)(=O)NOCc2ccccc2)c(C)c1C	x	u	7%	-12%	4
COC(=O)c1cc(=O)n(CCc2ccc(OC)cc2)c(=Nc2ccc(F)c(Cl)c2)s1	-9	114%	12%	x	-6
COc1ccc([C@@H]2CC(=O)c3c(O)cc(O[C@@H]4O[C@H](CO[C@@H]5O[C@@H](C)[C@H](O)[C@@H](O)[C@H]5O)[C@@H](O)[C@H](O)[C@H]4O)cc3O2)cc1	-18	x	x	x	-3
Cc1cc(C(=O)NC2CCCN(Cc3ccc(Cl)cc3)C2)c(C)o1 (stereo not given)	-8	u	-2%	10µM*	-1
Cc1c(C(=O)N2CCCC2)oc2c1-c1nn(CC(=O)NCCCN3CCCCC3)cc1CC2	-2	-21%	2%	u	4
Cc1cnc(NC(=O)Cc2cccs2)s1	50	7%	2%	94%	21*
O=C(NCC1CCCO1)c1ccc2c(c1)OCO2 (stereo not given)	27	5%	3%	25%	10
CC(C)(C)OC(=O)NCCCCCNC(=O)c1[nH]cnc1C(=O)Nc1ccc(Cl)cc1	x	u	x	10µM*	x
SMILES	Shiga inhibitor	Pf growth 96h	LmPK inhibitor	Pf growth 48h	CHX counter
COc1cc([N+](=O)[O-])ccc1NC(=S)Nc1cccc(C(=O)O)c1	12	1.5µM*	0%	-10%	13
CCCCNC(C(=O)Nc1ccc(Cl)c([N+](=O)[O-])c1)c1ccccc1 (stereo not given)	-6	12µM*	-2%	u	-3
c1ccc(OCCn2c(-c3ccco3)nc3ccccc32)cc1	70*	18%	-6%	u	20*
CC1=CC(=C(C#N)c2nc3ccccc3s2)C=C(C)N1c1ccc(F)cc1	-1	u	3%	u	9
CCCOc1ccc(C(=O)Nc2ccc(NC(=O)c3cccs3)cc2)cc1	49*	-21%	2%	3%	13
COc1ccc(/C=N/NC(=O)COc2ccccc2-c2ccccc2)cc1	-6	u	3%	u	-3
COC(=O)C1=C(C)NC(C)=C(C(=O)OC)C1c1ccc(C)o1	-1	10%	3%	-8%	-3
Cc1cnc(NC(=O)c2cc3c(C)nn(-c4ccccc4)c3s2)s1	12	u	1%	6.6µM*	8
COc1ccc(/C=C/C2=NN(C)C(=O)CC2)cc1	54*	251%	-6%	408%	34*
Cc1cccc(CC(=O)NCC2CCCCC2)c1	93*	u	-5%	34%	31*
O=C(NC1CCCC1)C1CCCN1S(=O)(=O)c1cccc2cccnc12 (stereo not given)	-12	-27%	-1%	x	-6
Cc1ccc2nc(CSc3nc(C)cc(C)c3C#N)[nH]c2c1	72	218%	-1%	-82%	46*
CC(=O)N1CCN(c2ccc([N+](=O)[O-])c(-n3nc(C)cc3C)c2)CC1	-3	18%	-7%	-20%	-2
CC1CN=C(NCc2ccccc2)S1 (stereo not given)	21	u	-3%	4%	16*
OCCN=c1cc(-c2ccccc2)oc2ccc(Cl)cc12	190*	u	-1%	u	52*
COc1cc2c(cc1OC)CN(CC(=O)Nc1cccc(C)c1)CC2	-3	-12%	-1%	u	-1
O=C(c1ccsc1)N1CCCC(N2CCOCC2)C1 (stereo not given)	-2	-9%	6%	-15%	-3
CCCCn1nc2cc(C(=O)N[C@H](C)C3CCCCC3)ccc2c1OCC	9	u	-6%	u	-3
Cc1cc(Nc2ccc(C(C)C)cc2)n2ncnc2n1	9	20%	-5%	1µM*	-1
Cc1ccc(NC(=O)N2CCCC(c3nc(-c4ccc(F)cc4)no3)C2)cc1 (stereo not given)	60*	66%	1%	21%	15
O=C(c1cc([N+](=O)[O-])ccc1N1CCOCC1)N1CCCC1	-24	35%	-2%	11%	2
CNC(=O)Nc1ccc2snnc2c1	30	12µM*	11%	x	0
CC(=O)N/C(=C\c1ccccc1)C(=O)OCC(=O)N(CC(C)C)c1c(N)n(Cc2ccccc2)c(=O)[nH]c1=O	x	-9%	x	-30%	x
COCCN1C(=O)CS/C1=C(/C#N)C(=O)NCc1ccco1	-10	15%	0%	u	0
O=C(Nc1ccccc1)N1CC2CC(C1)c1cccc(=O)n1C2 (stereo not given)	-8	-4%	-4%	13%	8
CC#CCc1cc2ccccc2c(=O)o1	12	u	0%	35%	5.2*
COc1ccc(OCC(=O)Nc2ccc3nc(C)sc3c2)cc1	-11	0%	2%	-10%	-3
CS(=O)(=O)N1CCN(c2ccc(C(=O)NC34CC5CC(CC(C5)C3)C4)cc2[N+](=O)[O-])CC1	-10	u	-1%	u	-4
Cn1c(CC(=O)Nc2ccccc2C(F)(F)F)c(Sc2ccccc2)c2ccccc21	-4	0%	5%	15µM*	-3

Assay outcomes from PubChem BioAssay.
